A number with no mark means an inactive call. Inconclusive results are not listed. Active and inactive are the calls of the source. The call rests on the fitted dose curve; in most records, active means well fitted curve in the direction sought with a large enough effect in the repeat runs; inconclusive means weak or mixed curves; inactive means no such curve, though single readings can be large; an effect the other way counts as inactive or inconclusive.

The nature of assay [1]: qHTS RealTime-Glo MT Cell Viability Assay in HEK293 cells - 0 hour (AID 1224880). Further: top concentration of the series differs between compounds; nearly all actives have a fitted effect of over 45% in size. The note with it: RealTime-Glo luminescence; series mostly up to 76.8 µM. In short, it runs like this: (§1)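 Real-time viability in HEK293: signal arises when living cells convert a prosubstrate for NanoLuc in the medium, so luminescence tracks viable cell number. Compound (23 nL, DMSO) added 5 h post-seeding; kinetic reads at 0–40 h, 37 C.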
In general terms: In qHTS, concentration-response curves come from the screen itself.

Assay [2] can be described thus: A CellTox Green Cytotoxicity Assay to monitor cytotoxicity in HEK293 cells - 32 hour (AID 1224881). Further: nearly all actives have a fitted effect of over 40% in size. The note with it: CellTox Green fluorescence; series mostly up to 76.8 µM. In short, it runs like this:
(§2)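 Cells (HEK293, 600/well) and dye reagent are dispensed together. After 5 h at 37 C, 23 nL compound is pinned in. Plates stay at 37 C for 40 h with fluorescence read at 0h, 8h, 16h, 24h, 32h and 40h.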

Assay [3] can be described thus: A CellTox Green Cytotoxicity Assay to monitor cytotoxicity in HepG2 cells - 0 hour (AID 1224882). Further: nearly all actives have a fitted effect of over 35% in size. The note with it: CellTox Green fluorescence; series mostly up to 76.8 µM. The essentials:
(§3)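 Cells and non-lytic dye reagent are dispensed together (600 HepG2 cells/well) and incubated 5 h before DMSO compound transfer. Kinetic fluorescence is then recorded in the same wells during 40 h at 37 C.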

Assay [4] can be described thus: A CellTox Green Cytotoxicity Assay to monitor cytotoxicity in HepG2 cells - 32 hour (AID 1224883). Further: nearly all actives have a fitted effect of over 50% in size. Further: potency means the concentration at half of the fitted maximal effect. The conditions noted are these: CellTox Green fluorescence; series mostly up to 76.8 µM. The essentials:
as §3

Assay [5] in a line: A CellTox Green Cytotoxicity Assay to monitor cytotoxicity in HEK293 cells - 8 hour (AID 1224884). Further: nearly all actives have a fitted effect of over 35% in size. The conditions noted are these: CellTox Green fluorescence; series mostly up to 76.8 µM. The essentials: as §2
Assay [6] is described as follows: qHTS RealTime-Glo MT Cell Viability Assay in HepG2 cells - 16 hour (AID 1224885). Further: nearly all actives have a fitted effect of over 50% in size. The conditions noted are these: RealTime-Glo luminescence; series mostly up to 76.8 µM. In short, it runs like this:
(§4)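 Cells + NanoLuc/prosubstrate dispensed (600 cells/well) → 5 h at 37 C/5% CO2 → compounds in DMSO transferred → 40 h incubation at 37 C, luminescence read at 0, 8, 16, 24, 32, 40 h.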

Assay [7] is described as follows: qHTS RealTime-Glo MT Cell Viability Assay in HEK293 cells - 24 hour (AID 1224886). Further: nearly all actives have a fitted effect of over 50% in size. Further: potency means the concentration at half of the fitted maximal effect. On activity change, negative = cytotoxicity: top concentration of the series differs between compounds. The note with it: RealTime-Glo luminescence; series mostly up to 76.8 µM. In short, it runs like this: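 Tox21 10K qHTS, HEK293, 600 cells/well, RealTime-Glo reagent co-dispensed with cells; 5 h preincubation, compound by pintool, 37 C, luminescence at 0–40 h.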
A short description of assay [8]: qHTS RealTime-Glo MT Cell Viability Assay in HEK293 cells - 8 hour (AID 1224887). Further: top concentration of the series differs between compounds; nearly all actives have a fitted effect of over 50% in size. The note with it: RealTime-Glo luminescence; series mostly up to 76.8 µM. The essentials:
as §1

Assay [9] is described as follows: A CellTox Green Cytotoxicity Assay to monitor cytotoxicity in HEK293 cells - 16 hour (AID 1224888). Further: nearly all actives have a fitted effect of over 35% in size. The note with it: CellTox Green fluorescence; series mostly up to 76.8 µM. In short, it runs like this: as §2
The nature of assay [10]: qHTS RealTime-Glo MT Cell Viability Assay in HepG2 cells - 0 hour (AID 1224889). Further: nearly all actives have a fitted effect of over 50% in size. The note with it: RealTime-Glo luminescence; series mostly up to 76.8 µM. The essentials: as §4
On the % scale 0 is the no-effect control and ±100 the full control effect.

In the case of `Cc1ccccc1N1C(=O)c2cc(S(N)(=O)=O)c(Cl)cc2NC1C` (stereo not given), the Potency result in assay [1], in assay [2], in assay [3], in [4], in [5] and in assay [6] was “inactive” throughout. Besides, the Potency entry in [7], in [8], in assay [9] and in assay [10] was “inactive” in each case.

As for `CCC1(C)CC(=O)NC1=O` (stereo not given), the Potency entry in [1], in assay [2], in [3], in assay [4], in assay [5] and in assay [6] was “inactive” in each case. For the same molecule, the Potency entry in assay [7], in assay [8], in assay [9] and in [10] was “inactive” in each case.

As to `c1ccc(COCc2ccccc2)cc1`, the Potency entry in assay [1], in assay [2], in assay [3], in assay [4], in [5] and in assay [6] was “inactive” each time. The Potency entry in assay [7], in assay [8], in assay [9] and in [10] was “inactive” throughout.

For `O=C(C(=O)c1ccccc1)c1ccccc1`, the Potency result in assay [1], in [2], in assay [3], in assay [4], in [5] and in [6] was “inactive” throughout. Further, the Potency entry in assay [7], in assay [8], in assay [9] and in [10] was “inactive” each time.

Consider `CCCCCCCCSCCO`, for which the Potency result in assay [1], in [2], in assay [3], in assay [5], in [6] and in assay [7] was “inactive” in each case. The Potency entry in assay [8], in [9] and in assay [10] was “inactive” in each case. Moreover, the Potency in assay [4] is 43.6 µM (active).

In the case of `CCCOc1ccc(S(=O)(=O)N2CCN(CC)CC2)cc1-c1nc2c(CC)n(Cc3ccccn3)nc2c(=O)[nH]1`, the Potency entry in assay [1], in assay [2], in [3], in [4], in [5] and in [6] was “inactive” in each case. Besides, the Potency result in [7], in assay [8], in assay [9] and in assay [10] was “inactive” each time.

As for `C[N+](C)(C)CCOC(N)=O`, the Potency entry in [1], in assay [2], in assay [3], in assay [4], in assay [5] and in assay [6] was “inactive” each time. Besides, the Potency result in [7], in assay [8], in assay [9] and in assay [10] was “inactive” in each case.

With `CCOC(=N)CC(=O)OCC`, the Potency result in assay [1], in assay [2], in [3], in assay [4], in [5] and in assay [6] was “inactive” in each case. Further, the Potency entry in assay [7], in assay [9] and in [10] was “inactive” in each case.

For the molecule `COC(=O)CC(=O)C(C)(C)C`, the Potency entry in assay [1], in assay [2], in assay [3], in [4], in assay [5] and in assay [6] was “inactive” each time. In addition, the Potency result in [7], in assay [8], in assay [9] and in assay [10] was “inactive” in each case.

For the molecule `Nc1nc(Cl)nc2c1ncn2[C@@H]1O[C@H](CO)[C@@H](O)[C@@H]1F`, the Potency entry in assay [1], in assay [2], in assay [3], in assay [4], in assay [5] and in [6] was “inactive” in each case. Also, the Potency result in assay [8], in assay [9] and in assay [10] was “inactive” throughout. Further, the Potency in assay [7] was 4.77 µM (active).

On to `CC(=O)Oc1ccc(C(=C2CCCCC2)c2ccc(OC(C)=O)cc2)cc1`, for which the Potency entry in [1], in [2], in [3], in [4], in [5] and in assay [6] was “inactive” throughout. For the same molecule, the Potency result in assay [7], in [8], in assay [9] and in assay [10] was “inactive” throughout.

With `CCC(C(=O)OCCOCCN(CC)CC)c1ccccc1` (stereo not given), the Potency result in assay [1], in assay [2], in [3], in assay [4], in assay [5] and in assay [6] was “inactive” in each case. In addition, the Potency result in assay [7], in assay [8], in assay [9] and in [10] was “inactive” each time.

Regarding `COc1ccc(C(=O)c2cccc(O)c2)c(OC)c1`, the Potency result in assay [1], in assay [2], in assay [3], in [4], in assay [5] and in [6] was “inactive” throughout. The Potency result in [7], in [8], in assay [9] and in assay [10] was “inactive” throughout.

For the molecule `C=CCCCCCCCCCCCCCCCC`, the activity change, negative = cytotoxicity was -0.1% [at 6.97 µM] in [1], -6.06% [at 6.97 µM] in assay [7], -0.881% [at 6.97 µM] in assay [8] and -21.4% [at 6.97 µM] in assay [10]. The cytotoxicity increase is -2.25% [at 6.97 µM] in [2], -20.4% [at 6.97 µM] in [4] and -6.36% [at 6.97 µM] in assay [5]. Besides, in assay [3], the cytotoxicity is -13.6% [at 6.97 µM]. Further, the activity change, negative = cytotoxic in [6] is -8.12% [at 6.97 µM]. In assay [9], the activity change was -0.39% [at 6.97 µM, stronger effect = higher value].

Regarding `CCCCOC(=O)CCS`, the Potency entry in [1], in assay [2], in assay [3], in assay [4], in assay [5] and in assay [6] was “inactive” in each case. In addition, the Potency entry in [7], in assay [8], in [9] and in assay [10] was “inactive” throughout.

As for `O=C(O)Cc1ccc(-c2ccccc2)cc1`, the Potency entry in [1], in assay [2], in assay [3], in assay [4], in [5] and in assay [6] was “inactive” each time. In addition, the Potency result in assay [7], in [8], in [9] and in assay [10] was “inactive” each time.

Turning to `O=S(=O)(c1ccccc1)c1ccc(Cl)cc1`, the Potency entry in [1], in assay [2], in [3], in assay [4], in assay [5] and in assay [6] was “inactive” each time. In addition, the Potency entry in [7], in [8], in assay [9] and in assay [10] was “inactive” in each case.

With `Cc1ccc(/C=N/n2c(-c3ccccc3)csc2=S)cc1`, the Potency entry in assay [1], in assay [2], in assay [3], in assay [4], in [5] and in [6] was “inactive” in each case. In addition, the Potency result in assay [7], in [8] and in assay [10] was “inactive” in each case.

Consider `CCC(=O)Oc1ccc(/C(CC)=C(\CC)c2ccc(OC(=O)CC)cc2)cc1`, for which the Potency result in assay [1], in [2], in assay [3], in [4], in [5] and in [6] was “inactive” throughout. Moreover, the Potency entry in assay [9] is “inactive”. Moreover, in assay [7], the Potency is 21.9 µM (active).

Regarding `COc1cc2c(N3CCN(C(=O)Nc4ccc(OC(C)C)cc4)CC3)ncnc2cc1OCCCN1CCCCC1`, the Potency entry in assay [1], in [2], in assay [3], in [5], in assay [6] and in assay [9] was “inactive” throughout. In [10], the Potency entry is “inactive”. For the same molecule, the Potency in assay [4] is 26.8 µM (active); in [7] it was 9.52 µM (active).

Regarding `Cc1cc(O)c2c(O)c3c(O)cccc3cc2c1`, the Potency result in assay [1], in assay [2], in [3], in assay [4], in assay [5] and in [6] was “inactive” in each case. The Potency entry in [7], in assay [9] and in assay [10] was “inactive” each time.

For the molecule `CC1=NN(c2ccc(C(=O)O)cc2)C(=O)C1`, the Potency result in assay [1], in [2], in assay [3], in assay [4], in assay [5] and in [6] was “inactive” throughout. In addition, the Potency result in assay [7], in [8], in assay [9] and in [10] was “inactive” in each case.

Take `O=C(O)c1ccc(CO)o1`: the Potency result in assay [1], in assay [2], in [3], in [4], in assay [5] and in [6] was “inactive” in each case. The Potency entry in [7], in assay [8], in assay [9] and in assay [10] was “inactive” in each case.

For the molecule `CC(=N\O)/C(C)=N/O`, the Potency result in [1], in assay [2], in [3], in assay [4], in assay [5] and in assay [6] was “inactive” throughout. Moreover, the Potency entry in assay [7] and in assay [9] was “inactive” in each case.

Turning to `Cc1cc(OI)c(C(C)C)cc1-c1cc(C(C)C)c(OI)cc1C`, the Potency result in assay [1], in assay [2], in assay [3], in assay [4], in assay [5] and in assay [6] was “inactive” in each case. Moreover, the Potency result in [7], in [8], in assay [9] and in [10] was “inactive” throughout.

`CCCCC(CC)C(=O)OCCOCCOCCOCCOC(=O)C(CC)CCCC` (stereo not given): the Potency entry in [1], in assay [2], in [3], in assay [4], in [5] and in [6] was “inactive” each time. Moreover, the Potency entry in [8] and in assay [9] was “inactive” each time.

The record behind these values is PubChem BioAssay (Tox21).
